Only some compounds are listed: those with a hit (about 19% of all), similar ones and a draw of the others.
HT1080NT lethal – kills 2HG-producing HT-1080-NT fibrosarcoma cells; HT-1080-NT fibrosarcoma viability, CellTiter-Glo ATP luminescence, 48 h; 360,000 tested, 1.6% active; AID 686970; Potency, µM (highest dose often 46.1 µM), most hits filed as cytotoxic;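 note: NT is the 2HG producing partner of a matched IDH1 knockdown line; nearly all actives have a fitted effect of over 55% in size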
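HT-1080-NT fibrosarcoma cells (2HG-overproducing), 750 cells/well in RPMI with 5% FBS, dosed after 2 h and incubated 48 h at 37C. CellTiter-Glo luminescence normalized to DMSO and no-cell wells; concentration-response curves fitted and classed.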
DT40 TDP1 no CPT – qHTS for Inhibitors of human tyrosyl-DNA phosphodiesterase 1 (TDP1): qHTS in cells in absence of CPT. 420,000 tested, 15% active. Potency, µM (highest dose often 46.2 µM), most hits filed as inhibitors. AID 686978, 2013. DT40 Tdp1-/- hTDP1 cells, no CPT, ATP luminescence, 48 h; note: nearly all actives have a fitted effect of over 55% in size
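A cellular qHTS used chicken DT40 cells lacking endogenous Tdp1 but carrying stably transfected human TDP1. Compounds were applied without camptothecin, and cell growth kinetics were judged by ATP-dependent luminescence after ≥48 hr.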
TDP1 cell CPT – growth inhibition of DT40 Tdp1-/-;hTDP1 cells with camptothecin (screen for TDP1 inhibitors); chicken DT40 Tdp1-/-;hTDP1 cells + 20 nM CPT, ATP luminescence, 48 h; Potency, µM (titrated, usually from 46.2 µM), actives largely listed as inhibitors; 420,000 tested, 12% active; note: nearly all actives have a fitted effect of over 55% in size
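Cell growth measured by CellTiter-Glo luminescence after a minimum 48 h, 37 C compound exposure with 20 nM CPT in Tdp1-knockout DT40 cells stably expressing hTDP1, seeded 400/well; qHTS titration format.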
HT1080 IDH1KD tx – HT-1080 IDH1 knockdown cell toxicity (counter line) | HT-1080 IDH1 knockdown viability, ATP luminescence, 48 h | 360,000 tested, 2% active | AID 686971 | Potency, µM (doses to about 46.1 µM), hits mostly cytotoxic
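CellTiter-Glo luminescence after 48 h compound exposure at 37 degrees C of IDH1-knockdown HT-1080 cells in 5% FBS RPMI. %Activity scaled between DMSO wells and cell-free media wells, with curves fitted and assigned curve classes.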
IL-1B inflam inh – inhibitors of inflammasome signaling (IL-1 beta secretion); THP-1 LPS/ATP IL-1B secretion, AlphaLISA, 16 h; hits give low values; 360,000 tested, 4.7% active; AID 743279; activity change, % at 57.5 µM; in the data active = activity change below about -50%; inconclusive = mostly about -30% to -49%
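THP-1 cells pretreated 1 hr with compounds (up to 57.5 uM final), then stimulated with LPS (250 ng/mL final) plus ATP (1.25 mM final); secreted IL-1B measured by AlphaLISA after 16 hr, decreased signal indicating inhibition.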
Hits are given with their value; 0 = inactive; ? = inconclusive; - = not tested or not shown; [ ] = another dose, or the depositor's remark. Unless noted, calls come from the whole dose curve; as a rule, active = well fitted curve in the direction sought with a large enough effect; inconclusive = small, poorly fitted or top-dose-only effect, or another doubt; inactive = no such curve, though single readings can be large; an effect the other way counts as inactive or inconclusive.

SMILES	HT1080NT lethal	DT40 TDP1 no CPT	TDP1 cell CPT	HT1080 IDH1KD tx	IL-1B inflam inh
Cn1c(/C=C/c2ccc(Cl)cc2)c([N+](=O)[O-])c(=O)n(C)c1=O	?	20.6µM	?	?	-99.7
COc1ccc(Cc2nc3ccc(C(=O)N4CCCC4)cc3o2)cc1OC	0	20.6µM	?	0	0
Cc1cc2c(=O)[nH]c(N)nc2[nH]1	0	0	0	0	0
COCCCn1c(-c2ccc(Cl)cc2)n[nH]c1=S	0	0	0	0	0
CCOc1cc(/C=N/Nc2nnc(C)n2N)ccc1O	?	0	?	23µM	0
COc1ccc(C2CC(c3cccc(F)c3)=NN2c2ccc(S(N)(=O)=O)cc2)cc1 (centres undefined)	0	?	?	0	0
CC(O)(c1cccc(F)c1)c1nc(-c2cccc(C(=O)O)c2)cs1 (centres undefined)	0	0	0	0	0
CCOc1ccc(C(=O)CCC(=O)Nc2cccc(S(=O)(=O)N3CCCCC3)c2)cc1	0	?	?	0	0
C=CCn1c(SCC(=O)NC2(C)CCS(=O)(=O)C2)nc2ccccc21 (centres undefined)	0	0	0	0	0
COc1ccc(S(=O)(=O)Nc2ccc3ccccc3c2)cc1C	0[9.24 µM]	?	9.2µM	?	0
O=C(O)c1ccccc1-c1ccccc1C(=O)Nc1ccc2c(c1)C(=O)c1ccccc1-2	0	?	?	0	0
CC(O)(c1ccccc1)c1nc(-c2cccc(C(=O)O)c2)cs1 (centres undefined)	0	0	0	?	0
Cc1cc(OCC(=O)N(C)C2CCCCC2)ccc1Cl	0	0	0	0	?
Cc1nc2ccccc2n2c(-c3ccccc3)c3c(=O)n(C)c(=O)n(C)c3c12	0	14.6µM	?	0	0
COc1ccc(F)cc1C(=O)C1CCCN(Cc2cn(C)c3ccccc23)C1 (centres undefined)	?	13µM	15µM	?	-78
CC(C)NC(=S)NC(=O)c1ccc(Cl)cc1Cl	0	?	?	0	0
COc1ccc(C(=O)Cn2nc(CNc3ccc(Br)cc3)[n+]3c2CCCCC3)cc1	?	2.59µM	3.66µM	?	-80.3
O=C(Nc1ccccc1Cl)c1ccccc1Oc1ccc(C(F)(F)F)cc1[N+](=O)[O-]	?	18.4µM	23.1µM	?	0
COCCCn1cn[nH]c1=S	0	14.6µM	?	0	0
COc1ccc(NS(=O)(=O)c2cc([N+](=O)[O-])ccc2N/N=C\c2c(C)[nH]c3ccccc23)cc1	0	?	16µM	0	0
CNc1cncc(-c2ccc(OC)c(OC)c2)n1	0	0	0	0	0
CCOC(=O)N1CCN(C(=O)c2ccc(Cl)c(S(=O)(=O)Nc3ccccc3)c2)CC1	0	0	0	0	0
CCOC(=O)c1c(C)[nH]c(CCC(=O)Nc2ccc(N(CC)CC)cc2C)c1C	-	?	13µM	-	-
Cc1ccccc1C(=O)Nc1ccc(S(=O)(=O)N2CCC(c3nc4ccccc4s3)CC2)cc1	-	21µM	13µM	-	-
CC1CCCCN1c1nnc(NC(=O)c2cc(-c3ccc(Br)cc3)on2)s1 (centres undefined)	0	?	?	0	0
SMILES	HT1080NT lethal	DT40 TDP1 no CPT	TDP1 cell CPT	HT1080 IDH1KD tx	IL-1B inflam inh
COc1ccc(-c2noc(C(C)NC(=O)c3ccco3)n2)cc1 (centres undefined)	-	14.6µM	18.4µM	-	-
O=C(CSC1=NCCS1)Nc1ccnc2ccccc12	?	9.2µM	6.51µM	0	?
COc1ccc(CN2CCN(C(C)=O)CC2)cc1OC1CCN(C(=O)c2ccc3[nH]c(C)c(C)c3c2)CC1	-	0	0[9.04 µM]	-	-
CC(=O)NC(CC(=O)Nc1nc(C)cs1)c1ccccc1 (centres undefined)	0	0	0	0	0
Cc1cc(C)nc(NC(N)=NCCc2ccccc2)n1	10.3µM	2.91µM	2.59µM	23.1µM	-94.5
O=C(O)Cn1ccc2cc(S(=O)(=O)N3CCCCCC3)ccc21	0	0	0	0	0
CC(=O)Nc1ccc(C(C#N)=Cc2ccc(N(C)CCC#N)cc2)cc1	0	14.6µM	?	0	0
COc1ccc(-c2nc(N3CCCCCC3)sc2C(=O)c2ccccc2)cc1	0	23.1µM	?	0	0
O=C(C1CC=CCC1)N1CCN(S(=O)(=O)c2ccc(F)cc2)CC1 (centres undefined)	0	0	0	0	0
CS(=O)(=O)NNC(=O)c1cc2cc3ccccc3nc2s1	0	0	0	0	0
CC(CC(=O)Nc1ccc2c(c1)c(=O)n(C)n2Cc1ccc(F)cc1)c1ccccc1 (centres undefined)	?	21µM	21µM	?	0
Cc1ccc(CNC(=O)CCNS(=O)(=O)c2cccc3nsnc23)cc1	0	0	0	0	0
COc1ccc(CCNC(=O)CN2c3cccc4cccc(c34)S2(=O)=O)cc1OC	0	?	0	0	0
CSc1ccc(S(=O)(=O)N2CCC(C(=O)N3CCc4ccccc4C3)CC2)cc1	0	?	?	0	-64
Cc1cc(Cl)ccc1OCCCC(=O)NO	20.6µM	18.4µM	8.2µM	20.6µM	0
Cc1cccc(CSc2nnc3c(n2)[nH]c2ccccc23)c1	0	?	?	0	0
CCc1ccc(NC(=S)NCc2ccccc2)cc1	0	0	0	0	0
CCNc1nc(Nc2ccc(C)c(Cl)c2)c2cnn(C)c2n1	0	1.64µM	18.4µM	0	0
Cc1ccccc1-c1noc(-c2cc(-c3ccc(F)cc3)n[nH]2)n1	-	23.1µM	20.6µM	-	-
C=CCOC1=CS(=O)(=O)N(Cc2ccc(Br)cc2)c2ccc(Br)cc21	0	?	16.4µM	0	0
O=C(c1cc(S(=O)(=O)N2CCC3(CC2)OCCO3)ccc1F)N1CCCCC1	0	0	0	0	-60
COc1ccc(CC(=O)NNC(=S)NC(=O)c2cc(OC)c(OC)c(OC)c2)cc1	?	7.3µM	9.2µM	?	0
COc1cc2c(NC3CCN(C(C)C)CC3)nc(N3CCCN(C)CC3)nc2cc1OCCCN1CCCC1	-	3.55µM	5.01µM	-	-
COc1ccc(NC(=O)C(NC(C)=O)C(=O)Nc2ccc(F)cc2)cc1 (centres undefined)	0	0	0	0	0
COc1ccc(-c2c(N)cnc(C(=O)O)c2C)c(OCc2ccccc2)c1OC	0	?	?	0	0
SMILES	HT1080NT lethal	DT40 TDP1 no CPT	TDP1 cell CPT	HT1080 IDH1KD tx	IL-1B inflam inh
Cc1c(C(=O)Nc2ccccc2)oc2c1C(=O)CC(C)(C)C2	0	0	0	0	0
COCCNC(=O)c1cccc(Nc2nc(-c3ccccc3)c3cc(Cl)ccc3n2)c1	0	9.2µM	15µM	?	-52
COc1ccc(NC(=O)C2CCCN(S(=O)(=O)c3ccc4c(c3)oc(=O)n4C)C2)c(OC)c1 (centres undefined)	0	?	0	0	0
Cc1ccc(C(=O)Nc2ccccc2N2CCCCC2)cc1[N+](=O)[O-]	0	16.4µM	?	0	0
C[C@H](CO)N1C[C@H](C)[C@@H](CN(C)C(=O)CN2CCOCC2)Oc2cc(Br)ccc2S1(=O)=O	0	0	0	0	0
Cc1onc(-c2ccccc2Cl)c1C(=O)NC1CCCCCC1	0	16.4µM	25.9µM	0	0

Assay outcomes from PubChem BioAssay.
